# Source: PubChem BioAssay (NCI)
# The panel holds about 79,000 compounds, 15% with a hit somewhere; the sample as a whole holds those more often. Values without a mark were called inactive. The source made the active and inactive calls. Cut-off read from the data, not from the text of the source: active = growth inhibition above about 70%; inactive = the rest.
# Tests used:
# [1] = NCI Yeast Anticancer Drug Screen. Data for the rad50 strain (AID 155);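 note: 0% = growth of vehicle-only cultures of the same strain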; details: S. cerevisiae rad50 strain growth inhibition; at 50.0 µM; hits give high values
# Procedure, shortened: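 DNA repair mutant yeast, compound exposure, growth read-out; inhibition is taken relative to vehicle.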
# [2] = NCI Yeast Anticancer Drug Screen. Data for the mec2-1 strain (AID 157); details: S. cerevisiae mec2-1 strain, at 50.0 µM, hits give high values
# Procedure, shortened: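 Cells of the genetically defined mec2-1 yeast strain are incubated with test compound. Inhibition of growth is calculated against vehicle-treated controls.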
# [3] = NCI Yeast Anticancer Drug Screen. Data for the sgs1 mgt1 strain (AID 161);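 note: 0% = growth of cultures given vehicle only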; details: S. cerevisiae sgs1 mgt1 strain, at 50.0 µM, hits give high values
# Procedure, shortened: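 Inhibition of yeast growth, normalised to vehicle-treated controls, is reported for a strain bearing genetic alterations in DNA damage repair.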
# [4] = NCI Yeast Anticancer Drug Screen. Data for the cln2 rad14 strain (AID 165);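 note: 0% = growth equal to vehicle treated cultures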; details: S. cerevisiae cln2 rad14 strain, at 50.0 µM, hits give high values
# Procedure, shortened: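 The screen exposed genetically defined yeast (cln2 rad14) to test compounds and scored growth inhibition relative to vehicle-treated controls.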
# [5] = NCI Yeast Anticancer Drug Screen. Data for the bub3 strain (AID 167); details: S. cerevisiae bub3 mutant strain, at 50.0 µM, hits give high values
# Procedure, shortened: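 In this screen, a yeast mutant lacking normal mitotic checkpoint function is challenged with compound. Relative growth versus vehicle gives the inhibition value.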
# [6] = NCI Yeast Anticancer Drug Screen. Data for the mlh1 rad18 strain (AID 175); details: S. cerevisiae mlh1 rad18 strain growth inhibition; at 50.0 µM; hits give high values
# Procedure, shortened: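 Compound-treated yeast growth, normalised to vehicle controls. Strain bears defined DNA repair mutations.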
SMILES,growth inhibition [1],growth inhibition [2],growth inhibition [3],growth inhibition [4],growth inhibition [5],growth inhibition [6]
CSc1nc(C)c2c(n1)N(c1ccc(Cl)cc1)CC2,1.7%,-32.5%,-16.5%,-35.3%,-17.2%,-30.4%
FC(F)(F)c1nnc(-c2ccccc2)nn1,-8.8%,-16.1%,-11.4%,-36.6%,-14.8%,-8.5%
COc1ccccc1CC(C)N1CCCC1c1ccccc1 (stereo not given),-12.1%,-6.8%,-0.9%,-41.6%,4.65%,3.4%
O=C(NNC(=O)OCc1ccccc1)OCc1ccccc1,23.9%,-2.75%,1.3%,-34.2%,11.5%,18.1%
COC1CC(NC(=O)c2ccccc2)C(O)C(C)O1 (stereo not given),8.65%,18.3%,11.6%,10.6%,0.8%,8.5%
Cc1cccnc1C(=O)O.[Cu+2],-9.55%,-0.45%,-29.1%,-45.2%,-32.8%,-7.4%
COc1ccc(C(O)C2CCCN(C)S2(=O)=O)cc1 (stereo not given),13.4%,21.9%,2.75%,15.5%,30.6%,15.6%
COc1ccc(/C=C/c2cnc3ccccc3n2)cc1OC,28.8%,-4.55%,58.4%,25.8%,45.4%,81% (active)
Cc1ccc(C(=O)NC(N)=O)cc1,12.4%,-6.25%,-17.8%,-51.4%,-13.1%,-18.6%
CC(=O)OC1CCC2=C3CCC4(C)C(=O)CCC4C3C(O)C2(C)C1 (stereo not given),0.05%,-2%,-5.3%,-5.2%,-14.3%,-9.5%
Nc1ncnc2c1ncn2C1CCC(CP(=O)(O)O)C1 (stereo not given),-6.85%,-25.4%,-23.4%,-29.4%,-5.45%,-0.1%
N#CCCCCCCl,-9.35%,-26.9%,10.2%,4.05%,-15.6%,14.8%
O=C(O)C1CC(Cl)C(Cl)CC1C(=O)O (stereo not given),-2.9%,-27.1%,0.85%,0.2%,-19.2%,-5.1%
O=C(O)C(Br)Cc1cccc([N+](=O)[O-])c1 (stereo not given),9.4%,-9.35%,10.6%,-5.65%,3.45%,17.7%
N#CCCC(CC#N)C1([N+](=O)[O-])CCCCC1 (stereo not given),23.8%,29.2%,7.85%,53.1%,32.8%,3.55%
O=C(O)c1ccc[n+](Cc2ccccc2)c1,4.9%,12.6%,-5.15%,-8.2%,-5.95%,2.15%
NC(=O)c1ccc(Cl)cc1,33%,14.2%,15.5%,14.4%,-0.6%,2%
COc1ccc(C(C#N)N2CCCCC2)cc1 (stereo not given),21.6%,-6.25%,-13.5%,22.1%,7.05%,0.4%

SMILES,growth inhibition [1],growth inhibition [2],growth inhibition [3],growth inhibition [4],growth inhibition [5],growth inhibition [6]
COc1c(-c2cccs2)oc2c(CC(=O)O)cccc2c1=O,10.9%,-10.8%,28.1%,5.9%,17.7%,-26%
Cc1c2oc3c(C)ccc(C(=O)NCCN4CCOCC4)c3nc-2c(C(=O)NCCN2CCOCC2)c(N)c1=O,-8.1%,29.6%,37.5%,-26.5%,38.9%,15.8%
COc1c(C)c(OCC=C(C)C)cc(CO)c1CO,11.8%,-3.2%,-13.9%,-8.15%,-0.95%,-84.5%
Cc1nc2ccccc2o1,19.9%,39.5%,13.1%,14.9%,-1.6%,-10.4%
CNc1ncnc2nc[nH]c12,16.2%,-6.85%,2.9%,-3.15%,-8.5%,14.9%
Cc1cc2c(cc1Cl)SC(NNC(=O)c1ccncc1)=NS2(=O)=O,-42.5%,-39.8%,-45.9%,-32.4%,-63.4%,-9.4%
[O-][n+]1ccccc1/C=C/c1cccc[n+]1[O-],-30.1%,-31.1%,-7.55%,-22%,-0.85%,-18.4%
COc1cc(/C=C\c2ccc(SC)cc2)cc(OC)c1OC,26.4%,20.6%,28.9%,15.3%,16.8%,-57.9%
COc1ccc(NC(=O)CC(=O)N/N=C/c2ccc(N(CCC#N)S(=O)(=O)c3ccccc3)cc2)cc1,-35.5%,-11.8%,-29.5%,8.15%,-11.2%,-2.75%
Nc1nc(=O)n(C2OC(CO)C(O)C2Cl)cc1I (stereo not given),10.4%,-3.8%,1.1%,-5.1%,7.8%,-0.75%
Cc1cccnc1Nc1ncccc1C,13.8%,-18.8%,10.9%,14.3%,8.3%,10.8%
COC(=O)Nc1nc2c(OC)c(OC)c(OC)cc2[nH]1,-5.15%,-6.75%,-3.95%,-17.9%,-18.6%,-17.1%
CC(=O)CC(=O)NC1CCCC1,-25.8%,-38.6%,-33%,-3.5%,-50%,-13.9%
Cc1cc(-c2cc(C)c(N)cc2S(=O)(=O)O)c(S(=O)(=O)O)cc1N,-12.3%,-23.4%,-1.2%,-3.2%,5.8%,1.15%
CCCS(=O)(=O)N1CCCC1,-1.25%,-15.8%,-2.1%,-34.5%,-24.4%,-19.4%
OC(COc1c2ccccc2nc2ccccc12)CN1CCN(c2ccccc2)CC1 (stereo not given),21.9%,-5.45%,6.5%,9%,0.9%,19.9%
CN(C)C(=O)OC1CCCCC1,-8.1%,-9.4%,-18.8%,-18.7%,-19.6%,-12.6%
